The campaign covered roughly 310,000 compounds. About 2,200 (0.71%) showed an effect of 50% or more. The effect is printed as a negative number. This excerpt belongs to a sample that is enriched for strong results.
Each compound was assayed against human ether-à-go-go-related gene (hERG) potassium channel (human, UniProt Q12809) (assay: primary screen, population patch clamp on CHO cells stably expressing hERG; higher = less effect of the substance).
Sequence of human ether-à-go-go-related gene (hERG) potassium channel (Q12809 whole entry, looked up): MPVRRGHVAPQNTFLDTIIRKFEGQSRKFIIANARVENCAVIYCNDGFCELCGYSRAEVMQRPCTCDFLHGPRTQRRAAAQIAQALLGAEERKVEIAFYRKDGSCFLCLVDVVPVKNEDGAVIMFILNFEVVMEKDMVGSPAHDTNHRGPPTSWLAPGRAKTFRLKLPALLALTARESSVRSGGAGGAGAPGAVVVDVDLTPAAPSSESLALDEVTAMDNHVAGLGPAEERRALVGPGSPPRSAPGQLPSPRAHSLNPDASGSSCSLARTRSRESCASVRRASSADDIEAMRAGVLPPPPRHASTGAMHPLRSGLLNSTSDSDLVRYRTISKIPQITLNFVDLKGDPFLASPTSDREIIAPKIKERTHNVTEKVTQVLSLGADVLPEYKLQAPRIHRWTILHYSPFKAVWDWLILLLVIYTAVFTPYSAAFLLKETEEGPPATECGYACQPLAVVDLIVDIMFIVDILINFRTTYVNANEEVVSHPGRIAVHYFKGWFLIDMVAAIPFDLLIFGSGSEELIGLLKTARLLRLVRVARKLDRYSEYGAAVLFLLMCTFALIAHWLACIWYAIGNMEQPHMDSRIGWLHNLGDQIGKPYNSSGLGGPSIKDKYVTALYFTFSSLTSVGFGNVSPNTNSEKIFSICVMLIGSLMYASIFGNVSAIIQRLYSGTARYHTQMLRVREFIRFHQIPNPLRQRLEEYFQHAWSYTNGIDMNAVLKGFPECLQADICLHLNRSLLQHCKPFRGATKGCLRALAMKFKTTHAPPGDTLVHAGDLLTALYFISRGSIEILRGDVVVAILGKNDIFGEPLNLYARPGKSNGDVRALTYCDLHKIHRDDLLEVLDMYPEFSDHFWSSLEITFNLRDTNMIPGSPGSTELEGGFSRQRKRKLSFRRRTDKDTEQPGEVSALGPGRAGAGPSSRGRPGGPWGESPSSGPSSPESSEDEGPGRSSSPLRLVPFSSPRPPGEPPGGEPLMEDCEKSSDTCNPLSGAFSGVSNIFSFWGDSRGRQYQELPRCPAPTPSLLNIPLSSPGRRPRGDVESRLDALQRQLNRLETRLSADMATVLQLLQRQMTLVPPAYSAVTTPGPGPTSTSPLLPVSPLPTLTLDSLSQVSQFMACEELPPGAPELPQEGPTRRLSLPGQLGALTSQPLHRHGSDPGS

SMILES | hERG current change (%, negative = inhibition) at 1uM
CCCn1cc(CN2CCC(Cc3ccccc3)(C(=O)OCC)CC2)c(C)n1 | -14%
O=C(CCCC(=O)c1ccc(F)cc1)c1ccc(F)cc1 | 5.62%
COc1cccc(/C=C/c2nc3c(cnn3-c3ccccc3)c(=O)[nH]2)c1 | 9.85%
CC(C)C(=O)Nc1ccc(C(=O)NNC(=O)NC2CCCCC2)cc1 | 21.9%
COc1ccc(OCC(=O)N2CCN(C(=O)COc3ccccc3)CC2)cc1 | -24.7%
CCCOC(=O)c1ccc(NS(=O)(=O)c2cccs2)cc1 | 8.05%
COc1ccc(C(CCNCc2ccc(N(C)C)cc2)c2ccccc2)cc1 (stereo not drawn) | -56.4%
CSc1ccc(CN2CCN(C(=O)c3ccncc3)CC2)cc1 | -0.743%
CCN(CC)CC(=O)NN=C(c1ccccc1)c1ccccc1 | -78.2%
CCC(=O)Nc1ccc(N2CCN(CC)CC2)c(Cl)c1 | 8.56%
Oc1cnn(-c2ccccc2)c1 | 5.96%
CCC(=O)c1ccc(OCC(O)CN2CCN(c3ccc(F)cc3)CC2)cc1 (stereo not drawn) | -15.1%
CN1CCC(CO)(Cc2ccccc2)CC1 | 4.74%
O=C(c1cccc(C(F)(F)F)c1)C1CCCN(Cc2ccccc2O)C1 (stereo not drawn) | 13.2%
COc1ccc(C(=O)C2CCN(C(=S)Nc3ccc(F)cc3)CC2)cc1 | -6.05%
CC1CCN(C(=O)C2CCN(CCCc3ccccc3)CC2)CC1.O=C(O)C(=O)O | -23.5%
O=C(N/C(=C/c1cccs1)C(=O)N1CCOCC1)c1ccco1 | 9.85%
Cc1nc2ccc([N+](=O)[O-])cc2c(=O)n1Cc1ccc([N+](=O)[O-])cc1 | -76.5%
Cc1ccc2nc(C)n(-c3ccc(F)cc3)c(=O)c2c1 | 19%
O=C(CN1CCN(Cc2ccccc2F)CC1)Nc1ccccc1Cl | 8.26%

SMILES | hERG current change (%, negative = inhibition) at 1uM
O=c1cc(CO)oc(CN2CCCC2)c1O | -2.54%
CCOc1ccccc1N1CCN(CC(O)COCc2cccs2)CC1 (stereo not drawn) | -1.54%
CN1C(=O)/C(=C\c2cc(Br)cs2)c2ccccc21 | 12.7%
O=C(O)C(=O)O.c1ccc(COc2ccc(OCCCCN3CCCC3)cc2)cc1 | -28.2%
CCc1ccc(NC(=O)C(=O)NCCN2CCN(Cc3ccc([N+](=O)[O-])cc3)CC2)cc1 | -67.4%
Cc1ccc(OCCN2CCCC2)cc1.O=C(O)C(=O)O | 7.22%
COC(=O)[C@]1(C)N[C@H](c2ccc(-c3ccccc3)cc2)[C@@H]2C(=O)N(C)C(=O)[C@@H]21.O=C(O)C(F)(F)F | 15.8%
Cc1ccc(NC(=O)COc2ccccc2C(N)=O)cc1S(=O)(=O)N1CCCCCC1 | -0.137%
CCOc1ccc2nc(NC(=O)c3cc([N+](=O)[O-])ccc3N3CCOCC3)sc2c1 | 8.4%
O=C(CN1CCN(Cc2ccccc2)CC1)NC(=O)NC1CCCCC1 | -16.1%
O=C(c1cc2ccccc2o1)c1nc2c(n1O)CCCCC2 | 9.78%
CCN1CCN(c2ccc([N+](=O)[O-])cc2C(=O)c2ccc(Cl)cc2)CC1 | -58.3%
CCCCn1c(CCNC(=O)CC)nc2ccccc21 | 0.197%
COc1ccccc1N1CCN(CCN(C(=O)c2ccc(F)cc2)c2ccccn2)CC1.Cl | -57.8%
Cc1ccc(NC(=S)NC(=O)c2ccc(Br)o2)c(C)c1 | 13.3%
Cc1ccc(C(=O)N2CCN(CCNC(=O)C(=O)NC(C)C)CC2)cc1 | 7.95%
O=S(=O)(Nc1ccc(-c2ccc3nncn3n2)cc1)c1cccc(F)c1 | 14.1%
Cc1ccc(/C=N/NC(=O)c2nnn(-c3nonc3N)c2CSc2ccccc2)cc1 | 11.4%
O=C(c1ccco1)N1CCN(Cc2nnc(-c3cccc(Cl)c3)o2)CC1 | -13.8%
O=C(CCN1CCN(c2ccccc2)CC1)N/N=C/c1ccc([N+](=O)[O-])o1 | -58.5%

SMILES | hERG current change (%, negative = inhibition) at 1uM
CC1(C)Cc2c(cnn2-c2ccccc2)C(NC(=O)c2ccoc2)C1 (stereo not drawn) | -91.7%
COC(=O)c1ccsc1NC(=O)CN1CCN(Cc2ccc3c(c2)OCO3)CC1 | -59.7%
CCO[C@@H]1OC(C(=O)N2CCN(C)CC2)=C[C@H](c2csc3ccccc23)[C@H]1CCCO | 0.669%
CN(c1ccccc1)S(=O)(=O)c1cc(C(=O)N2CCN(c3ccccn3)CC2)ccc1Cl | 16.5%
Cc1ccc2nc3c(c(N)c2c1)CCN3c1ccccc1.O=C(O)C(=O)O | -2.46%
Cc1cccn2c(=O)c3cc(C(=O)NCCCOC(C)C)sc3nc12 | 9.15%
O=C(C1CCC1)N1CCN(c2ccnc3cc(Cl)ccc23)CC1 | -59.6%
CCNC(=O)c1ccc(CSc2nc3ccccc3s2)cc1 | 11.4%
O=C(CCC1CCN(C(=O)c2ccccc2Cl)CC1)NCc1ccc(F)cc1 | 4.08%
COc1ccc(Cl)c(N2CCN(CCCNC(=O)Nc3ccc(C)cc3)CC2)c1 | -24.5%
Cc1cccn2c(=O)c3cc(C(=O)NCc4ccco4)c(=N)n(CCc4ccccc4)c3nc12 | -82.2%
CCc1ccc2[nH]c(=O)c(CN(CCN(CC)CC)C(=O)Nc3ccccc3OC)cc2c1 | -50.7%
COCc1c(C(=O)NCc2ccccc2CN2CCCC2)oc2ccccc12 | -34%
COCCn1nnnc1C(c1ccccc1OC)N1CCN(c2ccccc2)CC1.Cl (stereo not drawn) | 6.17%
COc1ccc(NC(=S)N2CCC(c3nc4ccc(Cl)cc4[nH]3)CC2)c(OC)c1 | 1.15%
Cc1ccc(C(=O)NCCN2C3=NC[C@@H](Cc4ccccc4)N3C[C@H]2Cc2ccc(O)cc2)cc1Br | -4.33%
O=[N+]([O-])c1ccc(CN2CCCCCC2)cc1 | -0.361%
COC(=O)c1cccc(NC(=O)c2ccc(S(=O)(=O)N3CCN(C)CC3)cc2)c1 | 16.5%
CC1(C)CC2(CC(c3ccccc3)Oc3cc(O)ccc32)NC(=S)N1 (stereo not drawn) | 6.06%
COc1ccc(C)cc1S(=O)(=O)NCC(c1ccc2c(c1)OCO2)N1CCN(C)CC1 (stereo not drawn) | -54.9%

Reference: article PMC4336329 (PLoS ONE, 2015)
